Bioassay records (PubChem BioAssay)
Efflux pump mplx: inhibitors of Candida antifungal efflux pumps expressed in yeast; S. cerevisiae Candida pump triplex, Nile Red efflux; 0.44% of 330,000 active; AID 485275; inhibition, % at 10 µM;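 active = plate passing quality check with inhibition over a set limit, or well fluorescence over plate mean plus 4 SD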;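 also: Nile Red retained in pooled yeast measured as flow cytometry median fluorescence; 0% = buffer negative control and 100% = Enniatin B positive control; higher means more Nile Red kept so more efflux inhibition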
ALR inh: inhibitors of human sulfhydryl oxidase ALR; P55789; purified ALR, DTT oxidation, H2O2 HRP-luminol luminescence; inhibition, % (concentration not given with the values); 3.8% of 290,000 active;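 active = mean replicate inhibition above about 79%, with every replicate also reaching it, limit read from the data; inconclusive = only one of the two criteria met; inactive = mean below limit and not every replicate reaching it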
Target sequence (P55789 whole entry, looked up): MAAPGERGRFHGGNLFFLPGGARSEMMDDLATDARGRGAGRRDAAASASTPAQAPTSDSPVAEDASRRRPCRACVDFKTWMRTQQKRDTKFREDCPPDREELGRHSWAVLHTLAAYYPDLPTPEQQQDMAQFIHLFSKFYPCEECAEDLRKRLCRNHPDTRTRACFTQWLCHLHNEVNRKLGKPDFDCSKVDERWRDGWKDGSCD
AHR act: activators of human aryl hydrocarbon receptor | P35869 | AHR-responsive luciferase reporter cells, luminescence | activation, % at 5 µM | 2.5% of 320,000 active; in the data active = activation above about 47%;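 also: 0% = vehicle wells and 100% = reference agonist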
Bfl-1 A1 inh: inhibitors of the anti-apoptotic protein A1, read as caspase activation. MEF A1-2A-BIM cells, Caspase-Glo 3/7 luminescence, 3 h; percent of clofoctol response, vehicle zero. caspase activation, % (no concentration beside the values). 0.066% of 330,000 active;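 active = over half of replicate activation scores above 10%, or exactly half above 10 with the replicate mean above 10; inconclusive = replicate mean below 10 yet half the replicates above 10; inactive = over half of replicates below 10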
VLA-4 inh: inhibition in a human VLA-4 binding assay; AID 2557; inhibition, % (about 7 µM as worked out from the volumes in the protocol); VLA-4 expressing cells, ligand binding flow cytometry; P13612; 0.2% of 330,000 active; in the data active = inhibition above about 50%
SUMO Mot1 rescue: SUMOylation pathway inhibition by Mot1-301 growth rescue. S. cerevisiae Mot1-301 growth rescue, ATP luminescence, 38.5C; percent above DMSO median, 100 means doubled. growth rescue, % at 18.8 µM. 1% of 320,000 active;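 active = every valid replicate shows activation above 250% relative to neutral control wells; inactive = the rest, any valid replicate at or below 250%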;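 also: OY570 slx delta 5 strain wells were the positive control but not used for scaling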
Mot1 SUMO dose: yeast SUMO pathway inhibition in dose response | 2,300 tested, under 10 active | growth activity, percent, % at 42 µM | shares compounds with SUMO Mot1 rescue | S. cerevisiae Mot1-301 galactose growth, ATP luminescence, 24 h; -100 = growth of slx-deleted rescue strain;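 active = Signal drops as the depositor expects, and the fitted half-maximal dose is no more than ten times the top valid tested dose; inconclusive = Poor fit, or a flat curve whose signal drops by 30% to 70%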;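 also: more negative values mean stronger growth rescue toward the control strain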
* = called active by the depositor; ? = inconclusive; . = not tested or not shown; + = active, no number; [ ] = remark or other dose. Most compounds without a hit are left out; they make up all but 7.2% or so of the library.

SMILES | Efflux pump mplx | ALR inh | AHR act | Bfl-1 A1 inh | VLA-4 inh | SUMO Mot1 rescue | Mot1 SUMO dose
Cc1csc(CNc2ncnc3ccc(-c4ccccc4Cl)cc23)c1 | 0 | -2 | 6 | 0 | -5 | + | -1
CCC1(c2ccc(F)cc2)NC(=O)N(CC(=O)Nc2cccc(S(=O)(=O)N3CCCCC3)c2)C1=O (stereo not given) | 0 | -5 | 1 | 0 | 6 | 205 | .
COc1ccccc1-c1cc(C(F)(F)F)nc(S(=O)(=O)CCCC(=O)O)n1 | 0 | 38 | -1 | 0 | 7 | 5 | .
O=S(=O)(NCCN1CCCC1)c1cccc2cccnc12 | 0 | 37 | 2 | 1 | 30 | 815* | 0
Clc1ccc(CNCc2cccs2)cc1Cl | 0 | -4 | 0 | 0 | 18 | 363* | 1
CC1(C)CC(=O)C2=C(C1)Oc1ncn(CCO)c(=N)c1C2c1ccccc1 (stereo not given) | 0 | 4 | 3 | 0 | -7 | 543* | 0
COCCCN1C(=O)/C(=C\c2cccs2)C(C(=O)OC)=C1C | 0 | . | 4 | 0 | -3 | 112 | .
COC(=O)c1ccc(N2C(=O)CC(NCc3ccccc3)C2=O)cc1 (stereo not given) | 0 | 4 | 0 | 0 | -1 | + | 1
CC(=O)c1ccc(NC(=O)CSc2nnc(-c3ccco3)o2)cc1 | 0 | -17 | 0 | -1 | 5 | 426* | 0
CCOc1ccc(NC(=S)N(CCc2c(C)[nH]c3ccc(C)cc23)Cc2cccnc2)cc1 | 0 | . | 36 | 0 | -19 | -1 | .
COc1ccccc1N1CCN(C(=O)c2sc3ncnc(N4CCN(c5ccccn5)CC4)c3c2C)CC1 | 0 | 2 | 6 | -1 | -6 | 442* | 0
CC1=C/C(=N\OS(=O)(=O)c2ccccc2)C(C(C)C)=CC1=O | 0 | 98* | 11 | 1 | 8 | 413* | -3
COc1cc(/C=C/c2cccc[n+]2C)ccc1OCC(=O)Nc1ccccc1C | 0 | 8 | -1 | 0 | 8 | -4 | .
CN1CCCCC1=NCCCn1cnc2c1c(=O)n(C)c(=O)n2C | 0 | -1 | -1 | 1 | 9 | 602* | 0
COc1ccc(C2/C(=C(\O)c3ccc4c(c3)OCCO4)C(=O)C(=O)N2CCCN(C)C)cc1 (stereo not given) | 0 | -2 | 4 | -1 | 15 | -11 | .
Cc1ccc(CNC(=O)c2cc(S(=O)(=O)N3CCCCC3)ccc2N2CCOCC2)cc1 | 0 | -12 | 0 | -1 | 4 | -22 | .
CCCCN1CCN=C1Nc1ccccc1 | 0 | -1 | 14 | 1 | -4 | -19 | .
COc1ccc(N2CCN(C(=O)c3sc4ncn(CC(=O)N5CCCCC5C)c(=O)c4c3C)CC2)cc1 (stereo not given) | 0 | 50 | 1 | 0 | 11 | 300 | .
COc1ccc(-c2coc3cc(O)ccc3c2=O)cc1 | 0 | -4 | 4 | -4 | 45 | 5 | .
C/C(=N\NC(=O)Cc1c[nH]c2ccccc12)c1ccc2ccccc2c1 | 0 | 12 | 11 | 1 | 2 | -25 | .
COc1cccc(-c2csc(N3CCN(C(=S)Nc4ccccc4C)CC3)n2)c1 | 0 | 1 | 18 | 0 | 0 | 5 | .
CC(C)CNc1cc(=O)n(C)c(=O)n1C | 0 | -2 | -1 | 0 | 14 | 392* | -1
O=C(Cc1ccccc1)N1CCCC1c1ccccc1 (stereo not given) | 0 | -4 | 11 | . | -6 | + | 0
S=C(Nc1ccc(Cc2ccncc2)cc1)Nc1cccc(Cl)c1 | 0 | . | -3 | 1 | -4 | 366 | .
CCc1ccc(N2C(=O)CC(N3CCC(C(=O)OC)CC3)C2=O)cc1 (stereo not given) | 0 | 1 | 6 | 0 | 2 | 491* | -1
SMILES | Efflux pump mplx | ALR inh | AHR act | Bfl-1 A1 inh | VLA-4 inh | SUMO Mot1 rescue | Mot1 SUMO dose
CSc1ccc(Cl)c(C(=O)Nc2ccc(N3CCOCC3)cc2)c1 | 0 | 1 | -3 | 2 | 18 | + | 0
CS(=O)(=O)N1CCCC(C(=O)NCc2ccco2)C1 (stereo not given) | 0 | 2 | -1 | 0 | -11 | 384* | 0
O=C(NC(=S)NNC(=O)c1ccccc1O)c1ccccc1 | 0 | 8 | 7 | 0 | 12 | 12 | .
CC(C)(C)NC(=O)COc1ccc(CNc2ncn[nH]2)cc1 | 0 | . | 1 | 0 | 20 | -10 | .
c1ccc(-c2cc3ccccc3cn2)cc1 | 0 | 1 | 37 | -14 | 2 | 372* | -1
Cc1ccc(S(=O)(=O)NC2CCCCCCC2)cc1 | 0 | -4 | 3 | 0 | 9 | 454* | 1
Cc1c(N/C(=N/S(=O)(=O)c2ccc(Cl)cc2)c2ccccc2)c(=O)n(-c2ccccc2)n1C | 0 | -22 | 0 | 1 | 4 | 10 | .
NS(=O)(=O)c1ccc(CCNC(=O)CN2CCN(c3ccc(F)cc3)CC2)cc1 | 0 | 35 | -2 | 0 | 4 | 650* | 1
COc1ccc(NC(=O)CCCc2ccccc2)cc1OC | 0 | -18 | 5 | -1 | 1 | 382* | 0
CCCOc1ccc(CNC(=O)c2ccc3c(c2)N(CC)CCS3)cc1 | 0 | -6 | 7 | . | -7 | 41 | .
CCCCn1c(SCC(=O)Nc2cc(C)on2)nnc1-c1ccco1 | 0 | 0 | -3 | -1 | -1 | 527* | 0
O=C(CCCc1nc(-c2ccc(Cl)cc2)no1)NC1CCCCC1 | 1 | 3 | 0 | 1 | -2 | 861* | 1
O=C(O)c1ccc(N=C2NC(=O)C(CO)(CO)S2)cc1 | 0 | -8 | 0 | 1 | -7 | 767* | 0
COC(=O)c1ccc(NC(=O)C(=O)c2c[nH]c3ccccc23)cc1 | 0 | 0 | 30 | -2 | 6 | 12 | .
CC(=O)Nc1ccc(S(=O)(=O)Nc2ccc3c(c2)C(=O)OC3)cc1 | 0 | 7 | -2 | -1 | 3 | 704* | 1
Cc1ccc(S(=O)(=O)N(C)CC(=O)O/N=C(\N)c2ccccn2)cc1 | 0 | -7 | 2 | 0 | 12 | 399* | 1
CCCCC(O)(CCCC)C(=O)NN(C(=O)OC)c1ccc(C)cc1 | 0 | 2 | 12 | 0 | 6 | 446* | 0
COc1ccc(N2CCN(C(=O)c3ccc(C)c(Cl)c3)CC2)cc1 | 0 | 13 | -2 | 1 | -15 | . | .
COc1ccc(S(=O)(=O)N(C)C(C)CCc2ccco2)cc1 (stereo not given) | 0 | 13 | -1 | -1 | 8 | 37 | .
CCOc1cc(NC(=S)NCCCN2CCOCC2)c(OCC)cc1NC(=O)c1cccc(F)c1 | 0 | 26 | 2 | 1 | 3 | -18 | .
